Assay results from PubChem BioAssay (NCI).
About 83,000 compounds went through this panel and 20% of them were active in at least one assay; those are over-represented in the sample as a whole.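 Cells were grown in 96-well plates and exposed to the test compound at a single concentration for 48 hours; results are reported as percent growth, with values below 10 considered active.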 The source made the active and inactive calls.

Legend:
Test in all cases: NCI-60 one-dose screen, 48 h (100 = growth as untreated, 0 = no growth, -100 = all killed)
Conditions in all cases: 10 µM unless noted
[1] = tested on: NCI-H23 lung
[2] = tested on: NCI-H226 lung
[3] = tested on: NCI-H322M lung
[4] = tested on: HOP-62 NSCLC
[5] = tested on: NCI-H460 lung
[6] = tested on: HOP-92 NSCLC
[7] = tested on: NCI-H522 lung
[8] = tested on: A549/ATCC NSCLC
[9] = tested on: 786-0 renal
[10] = tested on: COLO 205 colon
[11] = tested on: DU-145 prostate
[12] = tested on: K-562 leukemia
[13] = tested on: MALME-3M melanoma
[14] = tested on: MDA-MB-231 breast
[15] = tested on: RXF 393 renal
[16] = tested on: SF-268 CNS
[17] = tested on: SF-295 CNS
[18] = tested on: SF-539 CNS
[19] = tested on: UACC-257 melanoma
[20] = tested on: M14 melanoma

Measured: growth

Nc1ncnc2c1N=C(c1ccc(Br)cc1)CC(c1cccc(Nc3ccnc4cc(C(F)(F)F)ccc34)c1)N2 (stereo not given)
inactive: [1] 62.7% | [2] 67.3% | [3] 95.6% | [4] 60.1% | [5] 59.1% | [6] 41.4% | [7] 74% | [8] 55.2% | [9] 53.7% | [10] 54.6% | [11] 85.6% | [12] 23% | [13] 76.8% | [14] 55.9% | [15] 38.5% | [16] 55.5% | [17] 52.2% | [18] 70.8% | [19] 66.6% | [20] 60.1%

CN(C)c1ccc(C(=O)OCCCCCCl)cc1
inactive: [1] 90.7% | [2] 99% | [3] 85.4% | [4] 91.8% | [5] 104% | [6] 89.3% | [7] 89.2% | [8] 100% | [9] 95.3% | [10] 110% | [11] 96.4% | [12] 106% | [13] 89% | [14] 87.4% | [15] 102% | [16] 94% | [17] 98.9% | [18] 96.1% | [19] 109% | [20] 95.3%

Cc1c2cnccc2c(C)c2c1c1cc(C#N)ccc1n2C
active: [1] -37.4% | [2] -18.6% | [3] -16% | [4] -25.5% | [5] -19.7% | [6] -12.1% | [7] -71% | [8] -19.8% | [9] -16.1% | [10] -37.2% | [11] 3.34% | [12] -8.24% | [13] -77.4% | [14] -23.5% | [15] -85.1% | [16] -8.27% | [17] -11.7% | [18] -61.7% | [19] -29% | [20] -83.3%

O=C(Nc1cccc(Cl)c1)Nc1cccc(Cn2c(=O)[nH]c3ccc(Oc4ncccn4)cc3c2=O)c1
inactive: [1] 33.1% | [2] 64.4% | [3] 66.1% | [4] 64.8% | [5] 42.8% | [6] 43.7% | [7] 25.6% | [8] 40.4% | [9] 71.4% | [10] 48.3% | [11] 37.3% | [12] 26.3% | [13] 58.9% | [14] 53.4% | [15] 67.5% | [16] 30.8% | [17] 36.2% | [18] 62.8% | [19] 23.7% | [20] 53%

CCOC(=O)c1cc(C(=O)c2cc(OC)c(OC)c(OC)c2)n2ncccc12
active: [10] -24.7% | [15] -4.2% | [18] -12.3% | [20] 3.88%
inactive: [1] 38% | [2] 29.6% | [3] 48.1% | [4] 32.2% | [5] 10.3% | [6] 73.6% | [7] 34.8% | [8] 24.1% | [9] 26.5% | [11] 23.7% | [12] 10.9% | [13] 44.9% | [14] 31.2% | [16] 47.7% | [17] 13.6% | [19] 52.1%

OCCn1cc(-c2nc(-c3c[nH]c4ncccc34)cs2)c2cc(F)ccc21
inactive: [1] 76.2% | [2] 48.4% | [3] 66.3% | [4] 71.9% | [5] 65.7% | [6] 52.3% | [7] 45.5% | [8] 63% | [9] 81.9% | [10] 66.4% | [11] 83.7% | [12] 21.5% | [13] 84.9% | [14] 64.5% | [15] 51.1% | [16] 77% | [17] 72.1% | [18] 81.5% | [19] 87.8% | [20] 63.8%

CC(C)=CC(=O)OCC(=O)O[C@@H]1C[C@]2(C(C)C)O[C@@]1(C)[C@@H]1CC[C@@H](C)[C@H]1[C@@H]2OC(=O)/C=C/c1ccccc1
active: [15] 1.65%
inactive: [1] 76% | [2] 55.5% | [3] 90.7% | [4] 96.7% | [5] 93.5% | [6] 61% | [7] 70.4% | [8] 83.4% | [9] 66% | [10] 106% | [11] 96.8% | [12] 60.7% | [13] 99.8% | [14] 90.9% | [16] 62.3% | [17] 95.4% | [18] 104% | [19] 86.8% | [20] 88.1%

CCCCC1=C(P(=O)(O)O)N[C@H](C(=O)O)CS1
inactive: [1] 97.5% | [2] 95.5% | [3] 73.8% | [4] 89.4% | [5] 107% | [6] 89.5% | [7] 83.2% | [8] 92% | [9] 95.1% | [10] 108% | [11] 104% | [12] 93.1% | [13] 96.3% | [14] 90.6% | [15] 93.5% | [16] 98.6% | [17] 85.9% | [18] 93.1% | [19] 86.6% | [20] 92.7%
